The structures appear in SMILES notation. Values joined by “and” are separate entries in the source; they are usually repeats but may differ in a detail not shown here. Identical values can stand only once. Results filed as inconclusive are left out. Active and inactive are the calls of the source. Rule for the calls: active = hit-call score of the fitted dose curve at least 0.9, where 1 is the maximum; inconclusive = response in the unintended direction; inactive = score below 0.9.

Assay [1] concerns the target D(1A) dopamine receptor (Homo sapiens) (UniProt P21728). Description: NVS_GPCR_hDRD1: NovaScreen (NVS) G Protein-Coupled Receptor Assay for human Dopamine Receptor D1 (DRD1) (AID 2283269). In short, it runs like this:
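Radioligand displacement binding on membranes/protein extracted from HEK293 expressing human D1, cell-free; read 1 h after dosing by filter-based scintillation counting. Primary screen in duplicate at 25 uM, actives followed up in concentration series; signal loss versus DMSO baseline.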

The target in assay [2] is Muscarinic acetylcholine receptor M5 (Homo sapiens) (UniProt P08912). Briefly: NVS_GPCR_hM5: NovaScreen (NVS) G Protein-Coupled Receptor Assay for human Muscarinic, M5 Receptor (AID 2283275). The gist of the method:
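Radioligand displacement on CHO-derived membrane preparations, 1 h, filter-based scintillation counting. Single-concentration duplicate screen at 25 uM; hits (e.g. 30% inhibition) retested in singleton concentration-response up to 50 uM. Loss of binding fitted versus DMSO.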

In assay [3] the target is human Neuropeptide Receptor Y1 (NPY1), NPY1R (gene 4886) (UniProt P25929). Briefly: NVS_GPCR_hNPY1: NovaScreen (NVS) G Protein-Coupled Receptor Assay for human Neuropeptide Receptor Y1 (NPY1) (AID 2283276). In short, it runs like this:
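Cell-free radioligand binding using receptor extracted from SK-N-MC cells, 1 h incubation, filter-based scintillation counting. Primary screen single concentration 25 uM in duplicate; actives followed in concentration series. Loss of bound signal scored versus DMSO.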

In assay [4] the target is human Neurokinin, NK2 Receptor, TACR2 (gene 6865) (UniProt P21452). Description: NVS_GPCR_hNK2: NovaScreen (NVS) G Protein-Coupled Receptor Assay for human Neurokinin, NK2 Receptor (AID 2283278).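 Note: actives reduce bound radioligand signal relative to DMSO baseline.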 In short, it runs like this: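 Radioligand binding on membranes from CHO cells expressing receptor, filter-based scintillation read 4 h after dosing. Initial duplicate screen at 25 uM, actives in concentration series; loss of signal versus DMSO.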

The target in assay [5] is human Neurotensin Receptor (NTS), NTSR1 (gene 4923) (UniProt P30989). Description: NVS_GPCR_hNTS: NovaScreen (NVS) G Protein-Coupled Receptor Assay for human Neurotensin Receptor (NTS) (AID 2283279). In short, it runs like this: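 Radioligand displacement on human NTSR1 protein from CHO cells, cell-free, 1 h, filter-based scintillation counting. Primary screen at 25 uM in duplicate; hits rerun in concentration-response up to 50 uM.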

Assay [6] has as its target human Opioid Receptor Delta 1 (Opiate D1), OPRD1 (gene 4985) (UniProt P41143). Briefly: NVS_GPCR_hOpiate_D1: NovaScreen (NVS) G Protein-Coupled Receptor Assay for human Opioid Receptor Delta 1 (Opiate D1) (AID 2283280). The gist of the method:
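Radioligand displacement on membranes from CHO cells expressing the receptor, read by filter scintillation counting 1 h after dosing. Duplicate single-point screen at 25 uM, then concentration series for actives; loss of signal versus DMSO.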

Assay [7] addresses human Orphanin, Opioid Related Nociceptin Receptor 1 (ORL1), OPRL1 (gene 4987) (UniProt P41146). Description: NVS_GPCR_hORL1: NovaScreen (NVS) G Protein-Coupled Receptor Assay for human Orphanin, Opioid Related Nociceptin Receptor 1 (ORL1) (AID 2283283). The gist of the method: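 Filter-based radioligand displacement with receptor extracted from HEK293 cells, read 1 hour after dosing by scintillation counting. Duplicate single-point screen at 25 uM; qualifying chemicals then run in concentration-response to 50 uM, analysed relative to DMSO.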

In assay [8] the target is mouse Cholecystokinin, CCK1 Receptor (CCKA), Cckar (gene 12425) (UniProt O08786). Description: NVS_GPCR_mCCKAPeripheral: NovaScreen (NVS) G Protein-Coupled Receptor Assay for mouse Cholecystokinin, CCK1 Receptor (CCKA) (AID 2283285). The gist of the method:
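Radioligand competitive displacement on mouse pancreatic membranes, 2 h incubation; filter-based scintillation counting, loss of signal versus DMSO. Single-concentration screen at 25 uM in duplicate, actives retested in concentration-response up to 50 uM.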

Assay [9] concerns rabbit Platelet Activating Factor Receptor (PAF), gene 100354046. Briefly: NVS_GPCR_rabPAF: NovaScreen (NVS) G Protein-Coupled Receptor Assay for rabbit Platelet Activating Factor Receptor (PAF) (AID 2283287). The gist of the method: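 Rabbit platelet membrane preparation; radioligand displacement read by filter-based scintillation counting 1 h after dosing, loss of signal versus DMSO. Primary screen in duplicate at 25 uM, actives followed up in concentration series.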

For assay [10], the system named is 5-hydroxytryptamine receptor 2C (pig). Briefly: NVS_GPCR_p5HT2C: NovaScreen (NVS) G Protein-Coupled Receptor Assay for pig Serotonin, 5-Hydroxytryptamine Receptor 2C (5HT2C) (AID 2283288). In short, it runs like this: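 Pig choroid plexus membranes; radioligand competitive binding, filter-based scintillation counting, read 1 h after dosing. Primary screen in duplicate at 25 uM; actives then run as concentration series; loss of signal versus DMSO baseline.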

In assay [11] the target is rat Adrenergic, Alpha 1, Non-selective Receptor (Adra1), Adra1a (gene 29412) (UniProt P43140). Briefly: NVS_GPCR_rAdra1_NonSelective: NovaScreen (NVS) G Protein-Coupled Receptor Assay for rat Adrenergic, Alpha 1, Non-selective Receptor (Adra1) (AID 2283289). In short, it runs like this: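 Rat forebrain membranes; radioligand displacement read by filter-based scintillation counting 1 h after dosing. Primary screen in duplicate at 25 uM; hits (e.g. ≥30% inhibition) rerun as concentration–response to 50 uM max. Fitted versus DMSO.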

Assay [12] has as its target Muscarinic acetylcholine receptor M2 (Homo sapiens) (UniProt P08172). Description: NVS_GPCR_hM2: NovaScreen (NVS) G Protein-Coupled Receptor Assay for human Muscarinic, M2 Receptor (AID 2283273). In short, it runs like this: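 Cell-free radioligand binding using membranes from CHO cells expressing the receptor; filter-based scintillation counting after 1 hour of compound exposure. Loss of specific binding relative to DMSO baseline; primary screen at 25 uM in duplicate, actives then run in concentration series.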

For assay [13], the target named is human Leukotriene B4 Receptor 1 (LTB4-BLT1), LTB4R (gene 1241) (UniProt Q15722). Description: NVS_GPCR_hLTB4_BLT1: NovaScreen (NVS) G Protein-Coupled Receptor Assay for human Leukotriene B4 Receptor 1 (LTB4-BLT1) (AID 2283271). In short, it runs like this:
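Radioligand displacement binding on receptor extracted from human neutrophils, cell-free, 1 h after dosing; filter-based scintillation counting. Primary screen in duplicate at 25 uM, actives retested in concentration-response up to 50 uM; loss of signal versus DMSO.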

Assay [14] addresses human Thromboxane A2 Receptor (TXA2), TBXA2R (gene 6915) (UniProt P21731). Description: NVS_GPCR_hTXA2: NovaScreen (NVS) G Protein-Coupled Receptor Assay for human Thromboxane A2 Receptor (TXA2) (AID 2283282).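 Note: actives reduce bound radioligand signal relative to DMSO baseline.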 In short, it runs like this:
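Human platelet membranes tested for radioligand displacement by filtration and scintillation counting 1 h post-dose. Screened in duplicate at 25 uM; activity fitted as signal loss relative to DMSO.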

In assay [15] the target is Neuropeptide Y receptor type 2 (Homo sapiens) (UniProt P49146). Briefly: NVS_GPCR_hNPY2: NovaScreen (NVS) G Protein-Coupled Receptor Assay for human Neuropeptide Receptor Y2 (NPY2) (AID 2283277). The gist of the method:
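Radioligand binding on membranes extracted from SK-N-MC cells, cell-free, read 1 h after dosing by filter-based scintillation counting. Loss of signal vs DMSO. Primary screen in duplicate at 25 uM; actives followed up in concentration-response up to 50 uM.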

Assay [16] deals with Muscarinic acetylcholine receptor M1 (Homo sapiens) (UniProt P11229). Description: NVS_GPCR_hM1: NovaScreen (NVS) G Protein-Coupled Receptor Assay for human Muscarinic, M1 Receptor (AID 2283270). The gist of the method:
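Cell-free radioligand displacement using membrane protein extracted from CHO cells, read by filter-based scintillation counting 1 h after dosing. Loss of bound signal fitted versus DMSO; primary screen single concentration 25 uM in duplicate, actives followed by concentration series.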

Assay [17] has as its target human Purinergic Receptor P2Y, P2RY1 (gene 5028) (UniProt P47900). Description: NVS_GPCR_hPY2: NovaScreen (NVS) G Protein-Coupled Receptor Assay for human Purinergic Receptor P2Y (AID 2283281). The gist of the method:
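Cell-free radioligand binding using U937-derived protein, 1 h after dosing, filter-based scintillation counting. Screened in duplicate at 25 uM; actives rerun as concentration-response up to 50 uM; loss of signal versus DMSO.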

Assay [18] has as its target Muscarinic acetylcholine receptor M3 (Homo sapiens) (UniProt P20309). Description: NVS_GPCR_hM3: NovaScreen (NVS) G Protein-Coupled Receptor Assay for human Muscarinic, M3 Receptor (AID 2283272). The gist of the method:
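Radioligand displacement binding on human M3 receptor in CHO-derived membranes, 1 h incubation, filter-based scintillation counting. Primary screen in duplicate at 25 uM; actives followed up in concentration series; loss of signal versus DMSO.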

Assay [19] has as its target human Vasopressin 1A Receptor (V1A), AVPR1A (gene 552) (UniProt P37288). Description: NVS_GPCR_hV1A: NovaScreen (NVS) G Protein-Coupled Receptor Assay for human Vasopressin 1A Receptor (V1A) (AID 2283284). In short, it runs like this: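 Cell-free radioligand displacement on human platelet preparations, 1.5 h incubation, filter-based scintillation counting. Chemicals first tested in duplicate at 25 uM; actives then run in concentration-response up to 50 uM, loss of signal fitted against DMSO.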

The target of assay [20] is rat Serotonin, 5-Hydroxytryptamine Receptor 1 (5HT1), Non-Selective Binding, Htr1a (gene 24473) (UniProt P19327). Description: NVS_GPCR_r5HT1_NonSelective: NovaScreen (NVS) G Protein-Coupled Receptor Assay for rat Serotonin, 5-Hydroxytryptamine Receptor 1 (5HT1), Non-Selective Binding (AID 2283286). The gist of the method:
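Rat cortical membranes, radioligand displacement, 1 h incubation, read by filter scintillation. Primary screen in duplicate at 25 uM. Hits (e.g. ≥30% inhibition) went to concentration-response up to 50 uM, fitted as loss of binding versus DMSO.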

Sequence of human Thromboxane A2 Receptor (TXA2), TBXA2R (gene 6915) (P21731 whole entry, looked up): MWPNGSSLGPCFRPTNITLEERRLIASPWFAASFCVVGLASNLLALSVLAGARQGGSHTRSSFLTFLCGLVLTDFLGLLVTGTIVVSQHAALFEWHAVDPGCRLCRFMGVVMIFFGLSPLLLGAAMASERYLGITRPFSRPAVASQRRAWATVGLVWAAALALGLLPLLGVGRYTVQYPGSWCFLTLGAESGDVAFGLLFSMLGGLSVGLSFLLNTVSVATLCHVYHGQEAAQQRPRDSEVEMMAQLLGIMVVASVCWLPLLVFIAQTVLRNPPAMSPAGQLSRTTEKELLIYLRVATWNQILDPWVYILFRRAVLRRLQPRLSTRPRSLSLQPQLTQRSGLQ
Sequence of human Neurokinin, NK2 Receptor, TACR2 (gene 6865) (P21452 whole entry, looked up): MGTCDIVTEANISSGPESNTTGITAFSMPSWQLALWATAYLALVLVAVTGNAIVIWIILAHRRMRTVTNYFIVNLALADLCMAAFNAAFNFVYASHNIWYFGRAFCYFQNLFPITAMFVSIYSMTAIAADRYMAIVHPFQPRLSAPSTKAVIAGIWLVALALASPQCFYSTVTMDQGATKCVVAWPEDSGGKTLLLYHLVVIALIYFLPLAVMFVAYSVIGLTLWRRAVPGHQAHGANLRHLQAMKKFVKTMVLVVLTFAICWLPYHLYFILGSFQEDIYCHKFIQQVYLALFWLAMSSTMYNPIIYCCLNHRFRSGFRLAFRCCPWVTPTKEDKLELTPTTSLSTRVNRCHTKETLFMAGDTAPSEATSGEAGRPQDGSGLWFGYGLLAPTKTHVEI
Sequence of mouse Cholecystokinin, CCK1 Receptor (CCKA), Cckar (gene 12425) (O08786 whole entry, looked up): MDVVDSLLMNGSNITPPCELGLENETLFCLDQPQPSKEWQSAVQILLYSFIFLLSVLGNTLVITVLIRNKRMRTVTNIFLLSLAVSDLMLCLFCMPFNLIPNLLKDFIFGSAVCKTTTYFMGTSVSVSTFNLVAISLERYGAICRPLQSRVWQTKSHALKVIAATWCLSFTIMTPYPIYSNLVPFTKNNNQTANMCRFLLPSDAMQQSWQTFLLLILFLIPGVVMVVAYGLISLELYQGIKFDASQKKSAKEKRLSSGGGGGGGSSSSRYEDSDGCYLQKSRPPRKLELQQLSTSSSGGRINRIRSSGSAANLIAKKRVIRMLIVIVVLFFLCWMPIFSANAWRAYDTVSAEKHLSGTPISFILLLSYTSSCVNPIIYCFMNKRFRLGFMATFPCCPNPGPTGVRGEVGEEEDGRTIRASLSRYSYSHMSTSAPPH
Sequence of Muscarinic acetylcholine receptor M5 (Homo sapiens) (P08912 whole entry, looked up): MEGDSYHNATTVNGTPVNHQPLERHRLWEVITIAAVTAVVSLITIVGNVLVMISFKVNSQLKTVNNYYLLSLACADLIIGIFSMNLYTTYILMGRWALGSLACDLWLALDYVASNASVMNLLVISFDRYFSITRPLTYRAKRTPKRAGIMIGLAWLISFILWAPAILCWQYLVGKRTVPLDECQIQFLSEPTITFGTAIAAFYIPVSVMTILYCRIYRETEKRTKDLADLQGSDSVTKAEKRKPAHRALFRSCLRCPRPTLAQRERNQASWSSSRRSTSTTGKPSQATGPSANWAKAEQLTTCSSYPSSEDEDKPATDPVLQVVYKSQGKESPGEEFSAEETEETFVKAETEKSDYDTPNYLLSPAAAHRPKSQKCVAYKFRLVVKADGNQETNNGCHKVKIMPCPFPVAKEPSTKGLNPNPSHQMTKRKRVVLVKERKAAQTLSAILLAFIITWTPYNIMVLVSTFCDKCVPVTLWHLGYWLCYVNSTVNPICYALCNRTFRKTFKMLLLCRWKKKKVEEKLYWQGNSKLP
Sequence of D(1A) dopamine receptor (Homo sapiens) (P21728 whole entry, looked up): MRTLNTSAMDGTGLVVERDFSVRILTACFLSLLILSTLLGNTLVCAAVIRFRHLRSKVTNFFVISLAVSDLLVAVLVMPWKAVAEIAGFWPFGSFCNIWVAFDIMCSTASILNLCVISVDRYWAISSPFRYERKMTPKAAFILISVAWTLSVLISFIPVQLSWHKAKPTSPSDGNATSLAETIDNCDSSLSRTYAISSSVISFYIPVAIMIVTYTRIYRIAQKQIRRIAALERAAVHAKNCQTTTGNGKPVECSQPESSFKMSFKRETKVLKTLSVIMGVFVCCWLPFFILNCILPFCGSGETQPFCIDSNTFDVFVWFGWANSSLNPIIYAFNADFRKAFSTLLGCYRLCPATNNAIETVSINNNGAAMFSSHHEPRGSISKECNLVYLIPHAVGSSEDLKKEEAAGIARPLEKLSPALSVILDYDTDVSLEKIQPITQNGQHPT
Sequence of human Orphanin, Opioid Related Nociceptin Receptor 1 (ORL1), OPRL1 (gene 4987) (P41146 whole entry, looked up): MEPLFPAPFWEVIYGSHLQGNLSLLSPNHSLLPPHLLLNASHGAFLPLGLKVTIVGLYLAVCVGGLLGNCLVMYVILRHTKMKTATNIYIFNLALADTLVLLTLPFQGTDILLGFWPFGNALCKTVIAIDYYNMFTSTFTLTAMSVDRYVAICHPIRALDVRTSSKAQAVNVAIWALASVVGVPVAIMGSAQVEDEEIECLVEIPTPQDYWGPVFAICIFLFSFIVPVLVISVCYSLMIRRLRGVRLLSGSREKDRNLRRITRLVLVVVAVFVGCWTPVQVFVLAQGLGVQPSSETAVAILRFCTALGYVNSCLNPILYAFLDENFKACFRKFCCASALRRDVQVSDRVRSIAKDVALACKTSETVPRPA
Sequence of human Opioid Receptor Delta 1 (Opiate D1), OPRD1 (gene 4985) (P41143 whole entry, looked up): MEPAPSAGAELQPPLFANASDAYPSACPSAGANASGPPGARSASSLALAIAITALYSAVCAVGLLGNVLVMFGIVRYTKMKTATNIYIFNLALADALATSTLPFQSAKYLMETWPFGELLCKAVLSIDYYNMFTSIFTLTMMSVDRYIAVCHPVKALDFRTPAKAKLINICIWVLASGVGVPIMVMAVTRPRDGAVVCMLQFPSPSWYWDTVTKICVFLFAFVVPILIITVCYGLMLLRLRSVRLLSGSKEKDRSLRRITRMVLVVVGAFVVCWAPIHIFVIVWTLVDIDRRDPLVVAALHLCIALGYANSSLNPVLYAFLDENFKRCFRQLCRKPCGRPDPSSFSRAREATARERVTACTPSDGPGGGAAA
Sequence of Muscarinic acetylcholine receptor M2 (Homo sapiens) (P08172 whole entry, looked up): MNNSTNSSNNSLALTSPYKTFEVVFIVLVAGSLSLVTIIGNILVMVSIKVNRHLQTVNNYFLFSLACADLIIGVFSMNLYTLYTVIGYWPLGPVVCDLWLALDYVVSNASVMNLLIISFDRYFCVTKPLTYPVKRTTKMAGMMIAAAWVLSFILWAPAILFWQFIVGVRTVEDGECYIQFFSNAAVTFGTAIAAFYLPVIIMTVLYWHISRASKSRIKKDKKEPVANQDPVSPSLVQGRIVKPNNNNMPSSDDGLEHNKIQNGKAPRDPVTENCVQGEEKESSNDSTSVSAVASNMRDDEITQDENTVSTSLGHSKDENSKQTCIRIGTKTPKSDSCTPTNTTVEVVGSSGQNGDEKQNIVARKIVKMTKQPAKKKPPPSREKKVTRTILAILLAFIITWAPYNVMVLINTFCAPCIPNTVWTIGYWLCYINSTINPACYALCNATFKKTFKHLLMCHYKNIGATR
Sequence of human Neurotensin Receptor (NTS), NTSR1 (gene 4923) (P30989 whole entry, looked up): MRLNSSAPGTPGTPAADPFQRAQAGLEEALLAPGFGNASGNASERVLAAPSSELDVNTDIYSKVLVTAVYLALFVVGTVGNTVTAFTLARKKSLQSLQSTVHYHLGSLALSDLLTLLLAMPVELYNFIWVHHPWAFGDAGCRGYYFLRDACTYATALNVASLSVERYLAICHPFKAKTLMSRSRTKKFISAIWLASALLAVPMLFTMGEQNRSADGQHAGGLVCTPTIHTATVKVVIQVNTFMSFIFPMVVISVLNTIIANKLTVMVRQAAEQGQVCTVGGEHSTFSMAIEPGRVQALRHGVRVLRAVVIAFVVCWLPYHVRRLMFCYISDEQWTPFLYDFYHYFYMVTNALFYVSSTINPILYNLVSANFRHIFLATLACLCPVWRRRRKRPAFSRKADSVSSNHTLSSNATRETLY
Sequence of human Purinergic Receptor P2Y, P2RY1 (gene 5028) (P47900 whole entry, looked up): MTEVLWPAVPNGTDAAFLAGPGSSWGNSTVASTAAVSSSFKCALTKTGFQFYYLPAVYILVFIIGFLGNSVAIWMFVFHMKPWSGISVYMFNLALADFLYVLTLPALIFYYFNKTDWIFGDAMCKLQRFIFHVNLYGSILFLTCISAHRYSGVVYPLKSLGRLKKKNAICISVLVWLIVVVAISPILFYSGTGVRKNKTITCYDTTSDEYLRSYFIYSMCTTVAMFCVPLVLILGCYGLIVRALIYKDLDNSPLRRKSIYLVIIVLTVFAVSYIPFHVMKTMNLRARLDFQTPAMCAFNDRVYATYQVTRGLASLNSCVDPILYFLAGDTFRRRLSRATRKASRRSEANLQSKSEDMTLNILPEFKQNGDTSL
Sequence of Muscarinic acetylcholine receptor M1 (Homo sapiens) (P11229 whole entry, looked up): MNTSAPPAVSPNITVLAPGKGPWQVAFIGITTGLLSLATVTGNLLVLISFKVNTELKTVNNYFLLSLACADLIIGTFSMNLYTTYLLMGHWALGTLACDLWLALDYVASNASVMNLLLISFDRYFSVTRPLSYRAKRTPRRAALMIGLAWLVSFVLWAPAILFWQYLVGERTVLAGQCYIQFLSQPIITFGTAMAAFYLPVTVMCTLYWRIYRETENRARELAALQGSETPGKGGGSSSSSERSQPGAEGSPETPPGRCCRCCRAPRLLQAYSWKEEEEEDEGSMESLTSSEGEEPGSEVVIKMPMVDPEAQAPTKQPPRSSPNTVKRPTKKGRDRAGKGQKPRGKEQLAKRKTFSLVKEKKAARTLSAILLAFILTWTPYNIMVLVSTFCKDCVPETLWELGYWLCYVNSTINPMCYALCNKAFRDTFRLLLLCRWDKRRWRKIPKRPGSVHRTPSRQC

The term AC50 denotes the concentration at which the activity in the assay is half-maximal. As to `CCN(CC)CCOc1ccc(C(=C(Cl)c2ccccc2)c2ccccc2)cc1`, the AC50 in [1] is 2.28 µM (active); in assay [2], 2.53 µM (active); in assay [3], 31.8 µM (active); in assay [4], 9.71 µM (active); in [6] it was 9.7 µM (active); in [7], 28.9 µM (active) and 7.41 µM (active) and 31.3 µM (active). Besides, the AC50 was 21.4 µM (active) in [8]; 4.76 µM (active) in assay [9]; 21 µM (active) and 5.8 µM (active) and 15.9 µM (active) in assay [10]; 7.75 µM (active) in [11]. Besides, in assay [5], the compound was classed as inactive.
Turning to `CN(C)C(=O)NC1(c2ccccc2)CCN(CC[C@@]2(c3ccc(F)c(F)c3)CN(C(=O)c3ccccc3)CCO2)CC1`, the half-maximal activity concentration (AC50) is 9.11 µM (active) in [12]; 12.8 µM (active) in assay [2]; 0.00564 µM (active) in assay [4]; 12.8 µM (active) in assay [8]; 16.7 µM (active) in assay [10].
As for `CCc1cc(C2=C(C(=O)O)N(c3ccccc3C(F)(F)F)S(=O)(=O)c3ccccc32)cc2c1OCO2`, the AC50 in [13] is 17.1 µM (active); in assay [4], 25 µM (active); in assay [14], 3.08 µM (active); in assay [8] it was 16.6 µM (active); in assay [9], 4.11 µM (active).
On to `O=C1CCCCC1`, for which the compound was called inactive in assay [15].
`C=CCc1ccc(OC)c(OC)c1`: in [10], the call was inactive.
Take `Cc1cc(SC2=C(O)C[C@@](CCc3ccc(N)cc3)(C(C)C)OC2=O)c(C(C)(C)C)cc1CO`: the outcome in assay [1], in assay [16], in [2] and in assay [8] was inactive. For the same compound, the AC50 in assay [14] is 0.881 µM (active).
Turning to `CS(=O)(=O)c1ccc([C@@H](C[C@H]2CCC(=O)C2)C(=O)Nc2cnccn2)cc1Cl`, the result in assay [17] was inactive.
Regarding `CCCCCCCCCCCCCCOS(=O)(=O)O`, the concentration at half-maximal activity (AC50) was 5.18 µM (active) in [1]; 25 µM (active) in assay [16]; 25 µM (active) in assay [18]; 16.5 µM (active) in [2]; 46.3 µM (active) in [4]; 8.07 µM (active) in [6]. In addition, the figures for the AC50 in assay [17], in [14] and in assay [7] were 10.3 µM (active), 7.59 µM (active) and 16.3 µM (active), respectively.
Turning to `CCC(C)N(C)C(=O)c1cc2ccccc2c(-c2ccccc2Cl)n1` (stereo not given), the AC50 in assay [4] was 15.9 µM (active); in assay [14], 1 µM (active); in assay [8] it was 10.8 µM (active); in assay [9], 7.29 µM (active). Also, in assay [19], the compound was classed as inactive.
`COc1ccc(OC(F)(F)F)cc1CN[C@H]1CCCN[C@H]1c1ccccc1`: the AC50 in [1] is 25 µM (active); in assay [2], 9.18 µM (active); in [4], 13.5 µM (active).
For `CN(C)CCCN1c2ccccc2Sc2ccc(Cl)cc21`, the AC50 was 25 µM (active) in [4], 14.5 µM (active) in assay [5], 21.8 µM (active) in [8] and 8.89 µM (active) in assay [20].
For the compound `O=C(NS(=O)(=O)/C=C/c1cccs1)c1ccc(F)cc1Br`, the AC50 in assay [8] is 22.6 µM (active).
Turning to `O=C1OC(c2ccc(O)cc2)(c2ccc(O)cc2)c2ccccc21`, the AC50 in assay [1] is 4.96 µM (active); in [6] it was 6.64 µM (active); in [14] it was 0.454 µM (active).
`CC(=O)[C@@]1(O)CC[C@H]2[C@@H]3CCC4=CC(=O)CC[C@]4(C)[C@H]3CC[C@@]21C`: in assay [12], the AC50 is 0.617 µM (active).
